Bioassay records deposited in PubChem BioAssay by National Center for Advancing Translational Sciences (NCATS).
A selection: hits, their analogues and other compounds. The true share with any hit is near 11%.
Tau fibril FP: blocks human tau fibril formation measured by polarization. K18 P301L tau heparin fibrillization, Alexa594 FP, 6 h. Potency, µM (top dose mostly 57.7 µM), inactives show at the highest dose activity, negative = inhibition, usual class: inhibitors. hit rate 0.39% among 280,000; further: potency means the concentration at half of the fitted maximal effect; nearly all actives have a fitted effect of over 55% in size
Target sequence (P10636 561-689 P618L limits assumed): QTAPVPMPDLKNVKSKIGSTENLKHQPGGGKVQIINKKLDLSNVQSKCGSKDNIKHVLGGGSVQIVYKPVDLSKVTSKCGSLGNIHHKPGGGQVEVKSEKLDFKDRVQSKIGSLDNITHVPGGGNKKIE
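Steps: dispense K18 P301L tau (15 uM plus 0.24 uM Alexa 594 tracer, final) in pH 7 sodium acetate; add compound; add heparin (20 uM final); incubate 6 hr, 37 C; add ThT (30 uM final); after 1 hr ambient, read FP.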
Sfp PPTase inh: blocks B. subtilis Sfp PPTase activity; Q9F4F7; Biochemical Sfp PPTase activity, qHTS; hit rate 3.5% among 310,000; AID 1490; Potency, µM, for inactives: largest response in the series, negative = inhibition, usual class: inhibitors;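 further: the enzyme is Sfp with the accession as filed and its product quenches rhodamine fluorescence; potency means the concentration at half of the fitted maximal effect; 0% = enzyme reaction without inhibitor and -100% = no enzyme wells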
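Compounds were incubated with enzyme (final 15 nM) for 15 min at room temperature before substrate addition started the reaction. Fluorescence at 525 nm excitation, 598 nm emission was recorded immediately and after 30 minutes.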
Tau fluor counter: counter-screen for tau fibril formation inhibitors | tau K18 P301L Alexa594 fluorescence, heparin fibrillization | Potency, µM (highest dose often 57.7 µM), for the others: at the top dose activity change, negative = decrease | hit rate 0.93% among 280,000 | AID 1463; further: potency means the concentration at half of the fitted maximal effect; nearly all actives have a fitted effect of over 55% in size
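Human K18 P301L tau (15 uM unlabeled plus 0.24 uM Alexa 594-labeled, final) in 100 mM sodium acetate pH 7 was mixed with compound and 20 uM heparin and incubated 6 hr at 37 C.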
Coupling enz: coupling enzyme interference in Giardia aldolase counter-screen; coupling enzyme system counterscreen, AmpLite Red fluorescence; activity change, negative = inhibition, % at 58.2 µM, hits read low; hit rate 0.67% among 290,000; in the data active means activity change below about -30%
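Compounds tested against the coupling enzymes alone at 57.5 uM final; readout was AmpLite Red fluorescence (525/598 nm) after 20 min at RT.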
Tau fibril ThT: tau fibrillization inhibition (ThT binding). Potency, µM (titrated, usually from 57.4 µM), inactives show at the highest dose activity, negative = inhibition, actives largely listed as inhibitors. AID 1460. recombinant tau K18 P301L (four-repeat tau fragment), heparin-induced fibrillization, ThT fluorescence. hit rate 2.1% among 270,000. P10636; further: potency means the concentration at half of the fitted maximal effect; nearly all actives have a fitted effect of over 55% in size
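K18 P301L tau (15 uM + 0.24 uM Alexa 594-tagged), heparin 20 uM, NaOAc pH 7, 6 h 37 C; ThT 30 uM, 1 h RT, ex 450/em 510 nm.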
G9a block: blocks human histone lysine methyltransferase G9a; Potency, µM (series often up to 102 µM), inactives show at the highest dose activity, negative = inhibition, hits mostly inhibitors; Q96KQ7; G9a H3K9 monomethylation, AlphaScreen, 2 h; hit rate 8.8% among 350,000; further: potency means the concentration at half of the fitted maximal effect; nearly all actives have a fitted effect of over 75% in size
Target sequence (Q96KQ7 913-1193 limits assumed): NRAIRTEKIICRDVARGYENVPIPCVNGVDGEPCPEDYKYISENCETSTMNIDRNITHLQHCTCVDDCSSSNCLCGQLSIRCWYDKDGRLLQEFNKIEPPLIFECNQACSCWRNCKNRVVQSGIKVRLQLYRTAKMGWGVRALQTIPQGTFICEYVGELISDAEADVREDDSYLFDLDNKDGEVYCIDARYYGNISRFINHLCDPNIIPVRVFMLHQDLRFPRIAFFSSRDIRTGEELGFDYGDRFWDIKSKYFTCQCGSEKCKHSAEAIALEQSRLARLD
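G9a (20 nM) preincubated 15 min RT with compounds, then 500 nM biotinylated H3K9 peptide and 20 uM SAM added; 2 h RT reaction. Monomethyl-H3K9 product detected by AlphaScreen with anti-H3K9me1 antibody, streptavidin donor and anti-rabbit IgG acceptor beads.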
* marks the source's active call; other numbers are inactive results; ? = inconclusive; . = no result shown; [ ] = another dose, or the depositor's remark. Unless noted, the call rests on the fitted dose curve; in most records, active means well fitted curve in the direction sought with a large enough effect; inconclusive means small, poorly fitted or top-dose-only effect, or another doubt; inactive means no such curve, though single readings can be large; an effect the other way counts as inactive or inconclusive. Unless noted, on the % scale 0 is the no-effect control and ±100 the full control effect.

SMILES	Tau fibril FP	Sfp PPTase inh	Tau fluor counter	Coupling enz	Tau fibril ThT	G9a block
COc1ccc(CCN(C)C/C=C/c2ccccc2)cc1OC	.	-13%	.	2	.	50µM*
COc1ccc(NC(=O)CC2Nc3cc(C)c(C)cc3NC2=O)c([N+](=O)[O-])c1 (centres undefined)	?	-10%	?	4	11µM*	.
CS(=O)(=O)c1ccc(C(=O)NCCN2C(=O)S/C(=C\c3cccnc3)C2=O)cc1[N+](=O)[O-]	?	-25%	?	-1	16µM*	?
O=C(COc1ccccc1[N+](=O)[O-])N/N=C/c1ccccn1	-3%	50µM*	-10%	1	-12%	4µM*
CC1Cn2c(nc(=O)c3c2NCN(CCc2ccccc2)C3)S1 (centres undefined)	-1%	1%	-5%	0	4%	-19%
Cc1cccc(NC(=O)c2cc3c([nH]c2=O)CC(c2ccccc2)CC3=O)c1 (centres undefined)	6%	.	0%	.	-5%	7%[59 µM]
CN(C)C=Nc1nonc1-c1ncn[nH]1	-1%	?	3%	1	-1%	22µM*
O=C(NC(=S)Nc1ccccc1N1CCOCC1)c1ccco1	-2%	3%	-11%	0	2%	50µM*
CCn1cc(/C=C(\NC(=O)c2ccccc2)C(=O)NCCCN2CCOCC2)c2ccccc21	.	-2%	.	.	.	1%
COc1ccc(Cl)cc1C(=O)N/N=C/c1ccc(N2CCOCC2)cc1	1%	-1%	-23%	-1	11µM*	3%
COc1ccc(NC(=O)Nc2ccc3c(c2)N(C)C(=O)CS3)cc1OC	6%	?	-5%	-3	-6%	?
CC(C)CC(=O)NC(=S)Nc1ccccc1F	2%	14%	0%	-1	-8%	-3%[59 µM]
CC(=O)NCCc1nc2cc(NC(=O)COc3cccc(C)c3)ccc2n1C	.	6%	.	-1	.	8%
CN1C(=O)S/C(=C/c2cccn2-c2cccc(C(=O)O)c2)C1=O	2%	3%	5%	14	0%	-30%
O=C(NC(NC(=S)Nc1ccccc1C(=O)O)C(Cl)(Cl)Cl)c1ccccc1 (centres undefined)	1%	35µM*	0%	1	-12%	25µM*
COCC(=O)C(C(=O)OC)[C@H](CCc1ccccc1)NC(=O)OC (some centres undefined)	3%	-13%	2%	-1	3%	.
O=[N+]([O-])c1ccc2nc(-c3ccccc3[N+](=O)[O-])[nH]c2c1	0%	6%	-22%	0	-20%	-33%
C=CCn1c(=S)[nH]c2sccc2c1=O	-10%	-38%	-7%	-8	-17%	13µM*
O=C(c1ccccc1F)N1CCN(Cc2cccc(Cl)c2)CC1	-4%	-23%	0%	0	-3%	6.3µM*
COc1ccc(-c2cc3ncc(C(C)=O)c(C)n3n2)cc1	4%	14%	-3%	0	-11%	-9%[12.7 µM]
O=C(NCC1CCCO1)c1cc([N+](=O)[O-])ccc1Cl (centres undefined)	6%	17%	-4%	1	-3%	50µM*
Cc1cccc(C)c1Nc1c(-c2ccc(Cl)s2)nc2ncccn12	12%	.	?	.	?	?
CN(C)c1ccc(/C=C(\NC(=O)c2ccccc2)C(=O)NCCCn2ccnc2)cc1	.	4%	.	0	.	50µM*
O=C(NCc1n[nH]c(=S)n1-c1cccc(Cl)c1)c1ccc(S(=O)(=O)N2CCCCC2)cc1	.	-12%	.	-2	.	3.2µM*
CN(C)c1ncc2nc(CCc3ccccc3)c(=O)n(Cc3cccs3)c2n1	.	?	.	-2	.	9%[0.501 µM]
SMILES	Tau fibril FP	Sfp PPTase inh	Tau fluor counter	Coupling enz	Tau fibril ThT	G9a block
CCOc1ccc(CNS(=O)(=O)c2c(C(=O)N3CCC(C)CC3)c(C)n(C)c2C)cc1OC	4%	.	2%	.	4%	-3%[59 µM]
COc1ccc2oc(=O)c(C(=O)NCCc3c(C)[nH]c4ccc(Br)cc34)cc2c1	10%	.	?	.	?	-7%[59 µM]
O=C(Nc1nnc(SCc2c(Cl)cccc2Cl)s1)c1ccc2ncsc2c1	-5%	-5%	-12%	5	-2%	.
CN1CCc2nc3ccccc3c(C(=O)OCC(=O)N(CCC#N)c3ccccc3)c2C1	?	-9%	-9%	-2	-17%	22µM*
Cn1cc(/C=C2\SC(=S)N(NC(=O)c3ccccc3Cl)C2=O)c2ccccc21	-19%	8%	-23%	-12	1.1µM*	3%[59 µM]
CCS(=O)(=O)N1CCN(C2Cc3ccccc3C2)CC1	-4%	-25%	-8%	-2	-15%	7.9µM*
CCS(=O)(=O)c1c(S(=O)(=O)CC)c2cc(C(C)(C)C)ccn2c1C(=O)c1ccc(F)cc1	1%	.	-2%	.	-2%	-17%[59 µM]
CCOc1cc(/C=C2\SC(=Nc3ccc(F)cc3)N(c3ccc(F)cc3)C2=O)ccc1OCC(=O)O	1%	40µM*	9%	25	3%	?
O=C(NCc1cccnc1)c1ccc(NS(=O)(=O)c2ccc(F)cc2)cc1	.	6%	.	.	.	13%
COc1ccc(Cn2c(C(=O)O)c(CNCc3ccc(SC)cc3)c3ccc(OC)cc32)cc1	2%	.	-13%	.	-9%	-10%[59 µM]
O=C(NCCc1ccc(Cl)cc1)c1cccn1-c1nnc(N2CCCCC2)s1	5%	.	-15%	.	-9%	2%[59 µM]
CC(C)(C)OC(=O)N1CCCC1C(=O)NC1COC2CC(n3cc(F)c(=O)[nH]c3=O)OC12 (centres undefined)	.	10%	.	5	.	.
CCCCNc1nc(=S)[nH]c2cc(OC)c(OC)cc12	10%	?	-9%	-1	-7%	-3%[12.7 µM]
CCc1n[nH]c(=S)n1/N=C/C(C)=C\c1ccccc1	.	?	.	8	.	7%[0.501 µM]
O=C1C(=O)N(CCCN2CCOCC2)C(c2ccc(Cl)cc2)/C1=C(\O)c1ccc2c(c1)OCCO2 (centres undefined)	.	12%	.	.	.	40µM*
Cc1ccc(-c2cc(C(=O)Nc3ccccn3)c3ccccc3n2)o1	-9%	22µM*	-12%	0	?	4.5µM*
O=c1c2cc(F)ccc2sn1-c1ccccc1	.	.	.	.	.	0%[0.501 µM]
CNc1ccc(Br)cc1C(O)c1ccccc1 (centres undefined)	2%	89µM*	-25%	-18	-10%	43%[12.7 µM]
Cc1ccc(S(=O)(=O)Nc2nc3ccc(N)cc3s2)cc1	.	9%	.	1	.	14%[59 µM]
O=S(=O)(c1cccc(-c2cn3cccnc3n2)c1)N1CCOCC1	1%	-4%	5%	3	-2%	35µM*
CC(=O)NCCCS(=O)(=O)O	.	17%	.	.	.	3%[12.7 µM]
